# EPAC2 ant val: Validation qHTS for antagonist of cAMP-regulated guanine nucleotide exchange factor 4 (EPAC2); EPAC2 Rap1B BODIPY-GDP exchange, fluorescence; Potency, µM (highest dose often 112 µM), without a hit: top-dose activity, negative = inhibition, actives largely listed as inhibitors; hit rate 1.7% among 16,000; AID 1645886, 2021;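 further: 100% = activation by cAMP agonist control; nearly all actives have a fitted effect of over 40% in size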
#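 Normalized against a 6.5 mM cAMP agonist control, compounds were tested on 100 nM EPAC2 exchanging Rap1B-bound BODIPY-GDP (250 nM) for 50 uM GDP. Fluorescence drop (ex 480, em 540 nm) was tracked at room temperature over 30 min at 5-min intervals.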
# EPAC1 ag val: Validation qHTS for agonist of cAMP-regulated guanine nucleotide exchange factor 3 (EPAC1) | Potency, µM, for the others: max response, positive = active, usual class: activators | hit rate 1% among 16,000 | EPAC1 Rap1b BODIPY-GDP exchange, fluorescence | AID 1645883, 2021; further: nearly all actives have a fitted effect of over 70% in size
# Target sequence (O95398 whole entry, looked up): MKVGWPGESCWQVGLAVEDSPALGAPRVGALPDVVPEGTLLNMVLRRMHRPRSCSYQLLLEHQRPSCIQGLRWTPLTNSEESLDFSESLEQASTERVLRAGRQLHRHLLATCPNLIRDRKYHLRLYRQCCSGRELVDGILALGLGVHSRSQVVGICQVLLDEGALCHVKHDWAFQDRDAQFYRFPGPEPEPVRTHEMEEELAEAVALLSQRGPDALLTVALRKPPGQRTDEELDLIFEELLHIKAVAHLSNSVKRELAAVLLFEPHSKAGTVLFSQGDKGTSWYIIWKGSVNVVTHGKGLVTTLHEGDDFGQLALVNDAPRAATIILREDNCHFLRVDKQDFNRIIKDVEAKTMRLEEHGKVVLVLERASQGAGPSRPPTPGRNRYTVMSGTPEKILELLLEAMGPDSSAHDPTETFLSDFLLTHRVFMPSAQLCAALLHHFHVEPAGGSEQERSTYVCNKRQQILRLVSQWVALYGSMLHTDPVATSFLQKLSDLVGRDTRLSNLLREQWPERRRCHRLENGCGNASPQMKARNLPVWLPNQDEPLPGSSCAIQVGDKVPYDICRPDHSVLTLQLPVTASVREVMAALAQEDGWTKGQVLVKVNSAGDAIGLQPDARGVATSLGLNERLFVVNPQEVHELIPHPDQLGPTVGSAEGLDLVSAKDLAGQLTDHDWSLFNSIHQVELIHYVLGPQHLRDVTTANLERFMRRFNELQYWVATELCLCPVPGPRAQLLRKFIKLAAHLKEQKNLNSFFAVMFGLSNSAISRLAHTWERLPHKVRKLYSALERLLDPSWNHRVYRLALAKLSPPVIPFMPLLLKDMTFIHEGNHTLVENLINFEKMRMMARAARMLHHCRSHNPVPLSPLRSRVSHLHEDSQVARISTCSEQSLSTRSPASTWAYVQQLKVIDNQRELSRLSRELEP
# The depositor's hits bear a star; ? = inconclusive; ! = a repeat was not active; [ ] = dose if it differs, or a comment. Most compounds without a hit are left out; they make up all but 2.9% or so of the library. The call rests on the fitted dose curve; in most records, active means well fitted curve in the direction sought with a large enough effect; inconclusive means small, poorly fitted or top-dose-only effect, or another doubt; inactive means no such curve, though single readings can be large; an effect the other way counts as inactive or inconclusive. Unless noted, on the % scale 0 is the no-effect control and ±100 the full control effect; potency means the concentration at half of the fitted maximal effect.
SMILES,EPAC2 ant val,EPAC1 ag val
O=C(O)[C@@H](O)[C@H](O)[C@H](O)[C@@H](O)C(=O)O (tested in a mixture with another compound),-11%,6%
Nc1cc(N)cc(N)c1,56µM*,10%
COC(=O)C1CCCCN1Cc1ccc2c(c1)CN(Cc1cnn(-c3ccccc3)c1)CCO2 (configuration not stated),-2%,-6%
C#C[C@]1(OC(C)=O)CC[C@H]2[C@@H]3CCC4=C[C@@H](OC(C)=O)CC[C@@H]4[C@H]3CC[C@@]21C,?,45µM*!
CCCN1CCC(=O)N([C@H](COc2ccccc2)CC(C)C)CC1,10%,-17%
COc1cccc(Cn2c(=O)c(-c3ccccc3)nc3cnc(N4CCN(C)CC4)nc32)c1,-12%,-54%
C[C@@H](O)[C@H]1C(=O)N2C(C(=O)[O-])=C(SC3Cn4cnc[n+]4C3)[C@H](C)[C@H]12 (some centres not stated),1%,-1%
C#C[C@@]1(O)CCC2C3CCC4=CC(=O)CCC4C3CC[C@@]21CC (some centres not stated),-21%,9%
CC(C)(C)C1(O)CCN2CC3c4ccccc4CCc4cccc(c43)C2C1 (configuration not stated),-11%,9%
O=C[C@H](O)[C@@H](O)[C@H](O[C@H]1O[C@H](CO)[C@@H](O[C@H]2O[C@H](CO)[C@@H](O)[C@H](O)[C@H]2O)[C@H](O)[C@H]1O)[C@H](O)CO,12%,3%
Cc1ccccc1-c1ccc(CN2CCc3nnc(C(NS(C)(=O)=O)C(C)C)n3CC2)cc1 (configuration not stated),?,-8%
Cc1ccc(C(=O)Nc2cnn(-c3ccc(C(=O)N(C)Cc4n[nH]c5c4CCCC5)cc3)c2)c(C)c1,-12%,21%
COc1cc(C(=O)NS(=O)(=O)c2ccccc2C)ccc1Cc1cn(C)c2ccc(NC(=O)OC3CCCC3)cc12,79µM*,4%
COc1ccc(C(=O)N2CCCC(c3nc(SCc4ccccn4)ncc3C)C2)cc1F (configuration not stated),?,-17%
CO/N=C(\C(=O)N[C@@H]1C(=O)N2C(C(=O)[O-])=C(C[n+]3ccc(N)n3CCO)CS[C@H]12)c1csc(N)n1,15%,1%
COc1ccccc1N1CCN(c2nc(CNC(=O)c3ccc4c(c3)OCO4)nc3ccccc23)CC1,?,10%
O=C(OC[C@H]1O[C@](O)(COC(=O)c2cccnc2)[C@@H](OC(=O)c2cccnc2)[C@@H]1OC(=O)c1cccnc1)c1cccnc1,-1%,-16%
CN(Cc1ccco1)c1ncnc2ccc(-c3ccoc3)cc12,45µM*,-14%
CC(C)C[C@H]1C(=O)N2CCC[C@H]2[C@]2(O)O[C@](NC(=O)[C@@H]3C=C4c5cccc6[nH]c(Br)c(c56)C[C@H]4N(C)C3)(C(C)C)C(=O)N12,-19%,112µM*!
Cc1ccc(C(=O)Nc2cccc(-c3nc(CNC(=O)c4ccc5ccccc5n4)c(C)o3)c2)s1,-1%,3%
O=c1cnc2cnc(OCc3ccccc3)nc2n1CCc1ccccc1,22µM*,?
NC(Cc1c[nH]c2ccccc12)C(=O)O (configuration not stated),-7%,25%
COc1ccc2c(c1)-c1nc(-n3ncc(C(=O)NCc4cccnc4)c3C3CC3)ncc1CC2,-8%,0%
CN(C)c1ncc2nc(CCc3ccccc3)c(=O)n(-c3ccccc3)c2n1,-1%,112µM*
Cc1[nH]c2ccccc2c1/C=C/c1ccc2ccccc2n1,-14%,100µM*
SMILES,EPAC2 ant val,EPAC1 ag val
O=C(CN1CCN(Cc2ccc3c(c2)OCO3)CC1)N1c2ccccc2Sc2ccccc21,-23%,11%
COc1cc2c(cc1OC)C(=O)N(C)CC2,-19%,-16%
O=C(CN1Cc2ccccc2OC(c2ccsc2)C1)N1CCN(Cc2ccc3c(c2)OCO3)CC1 (configuration not stated),56µM*,8%
O=c1c(-c2cccs2)nc2cnc(N3CCOCC3)nc2n1Cc1ccc(F)cc1,-1%,1%
CCCCC[C@H](O)/C=C/[C@H]1[C@H](O)CC(=O)[C@@H]1CCCCCCC(=O)O,14µM*!,-15%
CN(C)c1ccc(/C=C/c2ccnc3c(Cl)cccc23)cc1,127%,112µM*
Cc1cc(N(C)C)c(C)cc1/C=C/c1ccnc2ccccc12,251%,112µM*
COCCn1c(=O)c(-c2ccc(OC)cc2)nc2cnc(Nc3ccccc3)nc21,-18%,-19%
Cn1cccc1C(=O)N1CCC2(CCCN(c3cccc(-c4ccccc4)c3)C2)CC1,-11%,112µM*
CCCCC(=O)OCC(=O)[C@]1(O)Cc2c(O)c3c(c(O)c2[C@@H](O[C@H]2C[C@H](NC(=O)C(F)(F)F)[C@H](O)[C@H](C)O2)C1)C(=O)c1c(OC)cccc1C3=O,-4%,-8%
COc1cccc(Cn2c(=O)c(-c3cn(C)c4ccccc34)nc3cnc(N4CCOCC4)nc32)c1,14%,0%
COc1cccc(CN2CCC3(CCC(CNC(=O)c4ccccc4)O3)CC2)c1 (configuration not stated),-17%,-3%
CCN(CC)C(=O)c1cc(S(=O)(=O)Cc2ccccc2)c(N2CCC(c3ccccc3)CC2)cc1N(CC)CCN(C)C,-15%,-38%
COc1cccc(Cn2c(=O)c(CCc3ccccc3)nc3cnc(N4CCN(C)CC4)nc32)c1,-3%,112µM*
O=C1N[C@@H](Cc2c[nH]c3ccccc23)C(=O)N[C@H]1Cc1c[nH]c2ccccc12,-1%,4%
C[C@H]1C=C2C=C[C@H](C)[C@H](CC[C@@H]3C[C@@H](O)CC(=O)O3)[C@H]2[C@@H](OC(=O)[C@@H](C)CCO)C1,56µM*,-24%
CO[C@H]1C[C@H](O[C@H]2[C@H](C)[C@@H](O[C@@H]3O[C@H](C)C[C@H](N(C)C)[C@H]3OC(C)=O)[C@@H](C)C[C@]3(CO3)C(=O)[C@H](C)[C@@H](OC(C)=O)[C@@H](C)[C@@H](C)OC(=O)[C@@H]2C)O[C@@H](C)[C@@H]1OC(C)=O,-24%[56.6 µM],-16%
Cc1ccc(C(=O)Nc2ccc(S(=O)(=O)O)c3cc(S(=O)(=O)O)cc(S(=O)(=O)O)c23)cc1NC(=O)c1cccc(NC(=O)Nc2cccc(C(=O)Nc3cc(C(=O)Nc4ccc(S(=O)(=O)O)c5cc(S(=O)(=O)O)cc(S(=O)(=O)O)c45)ccc3C)c2)c1,-8%,89µM*!
c1cncc(CNc2nc(-c3ccc4c(c3)OCO4)nc3ccccc23)c1,-20%,?
Cc1ccccc1C(=O)N1CCc2c(cnc(C)c2CNC(=O)c2ccc3c(c2)OCO3)C1,12%,0%
C=C1C(=C/C=C2\CCC[C@]3(C)[C@@H]([C@H](C)/C=C/[C@@H](O)C4CC4)CC[C@@H]23)C[C@@H](O)C[C@@H]1O,-29%,16%
Cc1cccc(CNC(=O)c2cnn(-c3nccc(-c4cccs4)n3)c2C(C)C)n1,-23%,-9%
CCC(C)(C)C(=O)O[C@@H]1C[C@@H](C)C=C2C=C[C@H](C)[C@H](CC[C@@H]3C[C@@H](O)CC(=O)O3)[C@H]21,50µM*,-43%

# High-throughput results (PubChem BioAssay)
